According to the supplement of paper PMC9446081:
Hit rate of the full screen: of about 39,000 compounds, about 220 (0.56%) showed activity. For the sample, actives were picked, then their nearest neighbours and some compounds at random. Values without a mark were called inactive.
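Further: Wild-type cells incubated without shaking, value is the mean of two biological replicates.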

The compounds below were run on Escherichia coli K-12 BW25113 (assay: relative growth (OD600 normalised to plate interquartile mean) (fraction); higher = less growth inhibition, active = 0.2 or less). Settings: 50 µM; LB; incubation time: overnight (16-24 h).
For `CCn1cc(C(=O)O)c(=O)c2cc(F)c(N3CCN(C)CC3)cc21.CS(=O)(=O)O`, the relative growth was 0.0455 (active).
`COc1ccccc1CNC(=O)C[C@@H]1C[C@@H]2c3cc(NC(=O)NC4CCCC4)ccc3O[C@@H]2[C@H](CO)O1` showed a relative growth of 0.983.
Work on `NCC1CCN(Cc2ccccc2)CC1` yielded a relative growth of 1.02.
`C[C@@H]1CCCCO[C@@H](CN(C)S(C)(=O)=O)[C@H](C)CN([C@H](C)CO)C(=O)c2cc(NS(=O)(=O)c3ccccc3)ccc2O1` was tested, and the relative growth was 0.997.
Compound `CN1C(=O)c2cc(NC(=O)c3cccs3)ccc2OC[C@@H]2O[C@H](CC(=O)NCCN3CCCCC3)CC[C@H]21` has a relative growth of 1.02.
Compound `C[C@@H]1CCCCO[C@@H](CN(C)S(=O)(=O)c2ccccc2)[C@@H](C)CN([C@H](C)CO)C(=O)c2cc(NC(=O)C3CCCCC3)ccc2O1` has a relative growth of 1.01.
With `CCC=C(C(=O)NC1C(=O)N2C(C(=O)OCOC(=O)C(C)(C)C)=C(COC(N)=O)CSC12)c1csc(N)n1.Cl` (stereo not given) the relative growth was 0.0724 (active).
In the case of `CCCCNc1ccccc1`, the relative growth is reported as 0.996.
With `Cl.Cl.N=C(NCCCCCCNC(=N)NC(=N)Nc1ccc(Cl)cc1)NC(=N)Nc1ccc(Cl)cc1` the relative growth was 0.0423 (active).
`Nc1ccccc1OCc1ccccc1` was tested, and the relative growth was 0.955.
For `COCCNC(=O)C[C@@H]1C[C@@H]2c3cc(NS(C)(=O)=O)ccc3O[C@@H]2[C@H](CO)O1`, the relative growth was 1.
For `Cc1ccc(S(=O)(=O)Nc2ccc3c(c2)C(=O)N([C@@H](C)CO)C[C@@H](C)[C@@H](CN(C)C(=O)Nc2cccc4ccccc24)OCCCC[C@@H](C)O3)cc1`, the relative growth was 0.998.
`NC[C@H]1OB(O)c2c(OCCO)ccc(Cl)c21` was tested, and the relative growth was 0.982.
Compound `Cc1ccc(S(=O)(=O)N(C)C[C@@H]2Oc3c(NS(=O)(=O)c4ccc(F)cc4)cccc3C(=O)N([C@H](C)CO)C[C@@H]2C)cc1` has a relative growth of 1.01.
With `Cc1noc(C)c1NC(=O)N(C)C[C@H]1OCCCC[C@H](C)Oc2ccc(NC(=O)c3ccccc3)cc2C(=O)N([C@@H](C)CO)C[C@H]1C` the relative growth was 0.98.
Work on `CNC[C@H]1Oc2ccc(NC(=O)CCN3CCOCC3)cc2CC(=O)N([C@@H](C)CO)C[C@@H]1C` yielded a relative growth of 0.977.
`Cc1cc(=O)c(C(=O)N[C@@H](C(=O)N[C@@H]2C(=O)N3C(C(=O)O)=C(CSc4nnnn4C)CS[C@H]23)c2ccc(O)cc2)c[nH]1` was tested, and the relative growth was 0.0389 (active).
Work on `COc1ccc(NC(=O)Nc2ccc3c(c2)C(=O)N([C@H](C)CO)C[C@@H](C)[C@@H](CN(C)CC2CCCCC2)OCCCC[C@@H](C)O3)cc1` yielded a relative growth of 0.984.
For `CC(C)NC(=O)N(C)C[C@@H]1Oc2ccc(NC(=O)Cc3ccccc3)cc2CC(=O)N([C@H](C)CO)C[C@H]1C`, the relative growth was 0.977.
`COC(=O)[C@@H](NC(=O)c1cccc(NC=O)c1O)[C@@H](C)O` was tested, and the relative growth was 1.04.
For `NC(=O)c1cc[n+](CC2=C(C(=O)O)N3C(=O)[C@@H](NC(=O)Cc4cccs4)[C@H]3SC2)cc1`, the relative growth was 1.04.
Compound `C[C@@H]1CN([C@@H](C)CO)C(=O)CCCn2nncc2CO[C@@H]1CN(C)C(=O)c1ccc(N2CCN(C)CC2)cc1` has a relative growth of 0.987.
Compound `COc1ccc(CN(C)C[C@H]2Oc3ccc(NC(=O)Nc4ccc(C(F)(F)F)cc4)cc3CC(=O)N([C@@H](C)CO)C[C@H]2C)cc1` has a relative growth of 0.99.
For `NCC[C@H]1CC[C@H](NC(=O)NC2CCCCC2)[C@H](CO)O1`, the relative growth was 0.986.
Compound `CC1(C)S[C@@H]2[C@H](NC(=O)[C@H](N)c3ccc(O)cc3)C(=O)N2[C@H]1C(=O)O` has a relative growth of 0.516.
Compound `Cc1n[nH]c(=S)n1N` has a relative growth of 0.968.
Work on `COc1ccc(CN(C)C[C@H]2OCCCC[C@H](C)Oc3ccc(NS(=O)(=O)c4ccc(C)cc4)cc3C(=O)N([C@H](C)CO)C[C@@H]2C)cc1` yielded a relative growth of 1.
With `CO[C@@H]1CN(C)C(=O)c2ccc(NC(=O)C3CCOCC3)cc2OC[C@@H](C)N(CC2CCOCC2)C[C@H]1C` the relative growth was 1.02.
`Cc1ccc(S(=O)(=O)N(C)C[C@H]2Oc3c(NC(=O)NC(C)C)cccc3C(=O)N([C@@H](C)CO)C[C@H]2C)cc1` showed a relative growth of 0.992.
With `O=C1OC(=O)[C@H]2[C@@H]1[C@H]1CC[C@H]2O1` the relative growth was 0.16 (active).
